The campaign covered roughly 410,000 compounds. About 18,000 (4.4%) were called active. Roughly 7% stayed inconclusive and do not appear here. No stated cut-off is given here; in the data, active means activity change below about -60%; inconclusive means no clear call, values can overlap the other calls; inactive means above about -39%. This excerpt belongs to a sample that is enriched for actives.
On the % scale 0 is the no-effect control and ±100 the full control effect.

The nature of this experiment: qHTS Assay for inhibitors of the human cytomegalovirus (HCMV). Particulars: HFF cells, HCMV-luciferase reporter, 72 h; at 57.5 µM; hits give low values. The method in brief:
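Compounds were evaluated in HFFs infected with an HCMV luciferase reporter virus (MOI 1 PFU/cell). Luciferase in lysates collected 72 h post infection served as the replication measure.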
In the case of `CCC(=O)N1CCc2cc(Br)c(S(=O)(=O)NCCN3CCCCC3CC)cc21` (stereo not given), the activity change, negative = inhibition was -8.58% (inactive).

`O=C1CSC2(C(=O)N(Cc3ccccc3)c3ccccc32)N1c1cccc(F)c1` (stereo not given): the activity change, negative = inhibition is -27.5% (inactive).

Regarding `CCCc1nc(SCC(=O)N2CCCC2)c2c(=O)n(C)c(=O)n(C)c2n1`, the activity change, negative = inhibition is -70.5% (active).

As to `O=[N+]([O-])c1ccc(NCCCO)c(C(F)(F)F)c1`, the activity change, negative = inhibition is -8.02% (inactive).

Take `O[C@H]1C[C@H](c2ccc(Cl)cc2)N(Cc2cccs2)C[C@@H]1n1cc(C2CC2)nn1`: the activity change, negative = inhibition was 15% (inactive).

Take `O=C1CCN(CCCc2ccccc2)CCN1CCO`: the activity change, negative = inhibition was -6.21% (inactive).

For `CCOc1ccc(OCC)c(NS(=O)(=O)c2ccc3[nH]c(=O)ccc3c2)c1`, the activity change, negative = inhibition is 17.6% (inactive).

Take `Cc1cn(C)c(CC(=O)NCc2ccccc2)c1C(=O)O`: the activity change, negative = inhibition is 16.2% (inactive).

With `Cc1ccc(Cl)cc1N(C)C(=O)Cn1nc(Cc2cccnc2)c2ccccc2c1=O`, the activity change, negative = inhibition is -61.7% (active).

`CCC(CC)C(=O)Nc1ccc(S(=O)(=O)Nc2nccs2)cc1`: the activity change, negative = inhibition is -32.7% (inactive).

As to `Cc1cc(=O)oc2cc(OC(C)C(=O)Nc3ccc(N4CCOCC4)cc3)ccc12` (stereo not given), the activity change, negative = inhibition is 5.98% (inactive).

On to `Cc1ccc(S(=O)(=O)NCc2nc3nc(C)cc(C)n3n2)cc1`, for which the activity change, negative = inhibition is 14.6% (inactive).

For the compound `CC(=O)c1ccccc1NC(=O)COC(=O)C1COc2ccccc2O1` (stereo not given), the activity change, negative = inhibition is -15% (inactive).

On to `CC(=O)Nc1ccc(CC#N)cc1`, for which the activity change, negative = inhibition is 26.2% (inactive).

Consider `Cc1nc(SCC(=O)NC2CCCCC2C)c(C#N)c(C)c1C` (stereo not given), for which the activity change, negative = inhibition was -103% (active).

For `CCS(=O)(=O)N1CCN(C(=O)c2cccs2)CC1`, the activity change, negative = inhibition is 14.1% (inactive).

`COc1ccc2cc(-c3nc(Cl)c4c5c(sc4n3)CC(C)CC5)c(=O)oc2c1` (stereo not given): the activity change, negative = inhibition is -12.7% (inactive).

Turning to `Cn1c(CN2CCOCC2)nc2cc(NC(=O)c3ccc(Cl)cc3)ccc21`, the activity change, negative = inhibition is -84.5% (active).

For `CC(Oc1ccc(Cl)cc1)C(=O)Nc1ncccn1` (stereo not given), the activity change, negative = inhibition was -1.17% (inactive).

As for `CCOC(=O)C1=C(c2ccccc2)Nc2ncnn2C1c1ccc(Cl)cc1` (stereo not given), the activity change, negative = inhibition was -113% (active).

As to `COc1ccc(C(C[N+](=O)[O-])n2nc(C)cc2C)cc1` (stereo not given), the activity change, negative = inhibition is -11% (inactive).

Take `Cc1cccc(N(C)C(=O)CS(=O)(=O)c2cccc3nsnc23)c1`: the activity change, negative = inhibition is -14.6% (inactive).

Regarding `Cc1oc2ccc(O)c(CN3CCOCC3)c2c1C(=O)Nc1cccc(Cl)c1C`, the activity change, negative = inhibition is 0.476% (inactive).

For `O=C(OC12CC3CC(CC(C3)C1)C2)c1ccc(NCc2cc(O)ccc2O)cc1`, the activity change, negative = inhibition is -100% (active).

Regarding `Cc1ccc(NC(=O)COC(=O)CNC(=O)c2ccc(Cl)cc2Cl)cc1S(=O)(=O)N1CCOCC1`, the activity change, negative = inhibition was -100% (active).

The values are drawn from PubChem BioAssay AID1259415 (National Center for Advancing Translational Sciences (NCATS), 2018).
